In PubChem BioAssay AID1117267 (The Scripps Research Institute Molecular Screening Center, 2014):
In all, about 92,000 compounds went through this assay and about 1,200 (1.3%) were called active. The sample holds actives, similar compounds and a random draw of the others, so the mix is not that of the screen.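 Rule for the calls: active = activation above the mean of all tested compounds plus 3 SD (cut at about 9.5% in these data); inactive = the rest.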

Assay: compounds raising TTR promoter-driven luciferase – cell-based, luminescence, SH-SY5Y, TTR promoter Gaussia luciferase, primary screen (AID 1117267);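 note: cells exposed to compounds for one day before reading; 0% = median of all test compound wells on the plate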
Conditions: at 16.7 µM, active compounds read high, 100% = recombinant luciferase protein wells

Row | SMILES | activation
1 | N=c1ccn(CC(=O)NC(N)=O)c2ccccc12 | 10.4% (active)
2 | CCOC(=O)c1c(C)oc2cc(Sc3ccccc3)c(O)c(O)c12 | -2.74% (inactive)
3 | CC(Oc1cccc(Cl)c1)C(=O)NC1CC(C)(C)NC(C)(C)C1 (configuration not stated) | -0.86% (inactive)
4 | Cc1cc(C(=O)CSc2nc(N)cc(=O)[nH]2)c(C)n1Cc1ccco1 | 0.58% (inactive)
5 | Cn1cc(CN2CCC(C(O)CCc3ccccc3)CC2)c(-c2ccccc2F)n1 (configuration not stated) | -1.93% (inactive)
6 | CCOc1ccc(CCN2C(=O)C(=O)N([C@@H](Cc3ccc(O)cc3)CN3CCC[C@H]3CN3C(=O)C(=O)NC[C@@H]3CC(C)C)C[C@@H]2Cc2ccccc2)cc1 | 2.35% (inactive)
7 | O=S1(=O)CCOC[C@H](CC2CCCCC2)N1Cc1ccc(F)cc1 | 0.81% (inactive)
8 | C=C1C(C(C)C)N(C)C2=NC(c3ccccc3)CC(=O)N12 (configuration not stated) | 11.5% (active)
9 | COc1ccc(C(=O)C(C)OC(=O)c2cccc(S(=O)(=O)Nc3c(C)n(C)n(-c4ccccc4)c3=O)c2)cc1 (configuration not stated) | 0.13% (inactive)
10 | C=C(C)CNC(=S)N/N=C/c1ccccc1OCC(=O)O | 8.68% (inactive)
11 | COc1ccc(NC(=O)CCC(=O)N2CCN(S(=O)(=O)c3ccc(C)cc3)CC2)c(OC)c1 | 2.84% (inactive)
12 | CC(C)N(C(=O)[C@H]1C[C@H](CC(=O)NCCC2=CCCCC2)C(=O)N2CCc3c([nH]c4cc(CCC(=O)N(C)C)ccc34)[C@]12C)C(C)C | -0.83% (inactive)
13 | CCOc1c(OC)cccc1C(=O)NCC1(c2ccccc2)CCCC1 | -2% (inactive)
14 | Cc1cccc(N2C(=O)CC(SC(N)=Nc3ccccc3)C2=O)c1 (configuration not stated) | 11.1% (active)
15 | CCOC(=O)C1=C(O)CSC1=Nc1cccc(Cl)c1 | -2.26% (inactive)
16 | Cn1c(=O)c(=O)n(C)c2cc(S(=O)(=O)NCCN3CCN(c4ccccc4F)CC3)ccc21 | -0.31% (inactive)
17 | CCC(=O)c1c(CC)c2n3c1=CC[C@H]3CC(Br)C=2 (some centres not stated) | -0.76% (inactive)
18 | CCOC(=O)N1CCN(S(=O)(=O)c2ccc(-n3cnnn3)cc2)CC1 | -1.92% (inactive)
19 | Cc1nc(N2CCOCC2)sc1C(=O)NN | -0.39% (inactive)
20 | COc1ccc(CCNC(=O)C(Sc2ccccn2)c2ccccc2)cc1OC (configuration not stated) | 1% (inactive)
21 | COc1ccc(C(CNC(=O)c2ccc(S(=O)(=O)Nc3ccccc3C)cc2)N2CCOCC2)cc1 (configuration not stated) | 0.05% (inactive)
22 | CSc1sc(C(=O)NNC(=O)c2ccc(Cl)cc2)c2c1C=CCC2 | -0.42% (inactive)
23 | CCc1cc2c(NC(Cc3ccccc3)C(=O)O)ncnc2s1 (configuration not stated) | 0.89% (inactive)
24 | CC(=O)c1ccc2c(c1)OCCOCCOc1ccc(C(C)=O)cc1OCCOCCO2 | 1.09% (inactive)
25 | Cc1nc(-c2ccc(Cl)cc2)sc1C(=O)NN | 35.4% (active)
26 | Cc1cn(C2CC(O)C(CO)O2)c(=O)n(CCCc2ccccc2)c1=O (configuration not stated) | 1.94% (inactive)

Row | SMILES | activation
27 | Cc1noc(C)c1S(=O)(=O)NCCc1ccc(S(N)(=O)=O)cc1 | 13.7% (active)
28 | O=C(CCc1n[nH]c(=O)[nH]c1=O)N/N=C/c1ccc(Br)o1 | 3.17% (inactive)
29 | CCOCCn1c(-c2ccccc2)nc2ccccc21 | 0.16% (inactive)
30 | OC(c1ccccc1)(c1ccccc1)C1CCN(CCCOc2ccccc2)CC1 | -2.2% (inactive)
31 | CCCNC(=O)C(=O)Nc1cc2c3c(c1)CCC(=O)N3CCC2 | 0.51% (inactive)
32 | Cc1cccc(C)c1NC(=O)CN1CCN(c2ccc(F)cc2)CC1 | 1.02% (inactive)
33 | CCOC(=O)COc1ccc([N+](=O)[O-])cc1 | 0.43% (inactive)
34 | C/C(CC(=O)Nc1ccc(Cl)cc1)=N\NC(=O)C(=O)NCCO | -1.14% (inactive)
35 | COc1ccc(N(C)C(=O)C2CCN(S(=O)(=O)c3cccc4nsnc34)CC2)cc1 | -0.63% (inactive)
36 | COC(=O)C[C@@H]1C=C[C@@H](NS(=O)(=O)c2cccc(OC)c2)[C@@H](CO)O1 | 2.56% (inactive)
37 | N#Cc1ccc(CSc2nnc3ccccn23)cc1 | -0.39% (inactive)
38 | CCCCCc1ccc(-c2ccc(OCC)cc2)nc1 | 1.61% (inactive)
39 | CC(C)(C)OC(=O)N/N=C/c1cn(-c2ccccc2)nc1-c1cccnc1 | -1.28% (inactive)
40 | COc1ccccc1CC(=O)Nc1ccc(S(=O)(=O)N2CCCC2)cc1 | 1% (inactive)
41 | COc1ccc(C(C)NC(=O)C23CC4CC(CC(C4)C2)C3)cc1 (configuration not stated) | 0.59% (inactive)
42 | Cc1cccc(NC(=O)c2cccc(C(F)(F)F)c2)c1 | 0.86% (inactive)
43 | Cc1ccc(C(=O)COC(=O)CCCC(=O)NC2CCCCC2)cc1[N+](=O)[O-] | -0.69% (inactive)
44 | c1ccc(-c2c[nH]c(-c3ccccc3)c2)cc1 | -1.9% (inactive)
45 | COC(=O)[C@@]12C[C@@H](CC(=O)N3CCCCC3)C(=O)N(Cc3ccc4c(c3)OCO4)C1=CCC(C)(C)C2 | -2.52% (inactive)
46 | CCOc1ccc(CN2CCN(Cc3ccon3)CC2CCO)cc1 (configuration not stated) | 7.67% (inactive)
47 | COc1ccc(S(=O)(=O)Nc2ccc(S(=O)(=O)N3CCCCC3)cc2)cc1OC | -1.7% (inactive)
48 | COc1cc(/C=N/N2CCN(c3ccccc3)CC2)ccc1OC(C)=O | 1.16% (inactive)
49 | Cc1ccc(SCC(=O)c2sc(-c3ccccc3)nc2C)cc1 | 4.57% (inactive)
50 | COc1cc2c(cc1CNC[C@H]1O[C@@H](n3cnc(C(N)=O)n3)[C@H](O)[C@@H]1O)OCO2 | 1.81% (inactive)
51 | Cn1nc(-c2ccccc2)c2cc([N+](=O)[O-])ccc21 | 2.37% (inactive)
52 | C(=N\n1cnnc1)/c1cccnc1 | 9.82% (active)

Row | SMILES | activation
53 | COc1cccc(-c2cnc(C(O)c3ccccc3OC)[nH]2)c1 (configuration not stated) | 9.73% (active)
54 | COc1ccc(-n2ncc3c2CC(C)(C)CC3NC(=O)CCc2c(C)noc2C)cc1 (configuration not stated) | -1.69% (inactive)
55 | O=C(O)CSc1nccc2ccccc12 | -2.92% (inactive)
56 | Cc1ccc2c(c1)N(CC(=O)N1CCCc3ccccc31)C(=O)C(C)O2 (configuration not stated) | -0.78% (inactive)
57 | CC(C)(C)C1CCC(OC(=O)CCC(=O)Nc2ccccc2)CC1 (configuration not stated) | 20.6% (active)
58 | C[C@H](NC(=O)C1CCN(S(=O)(=O)c2ccccc2)CC1)C(=O)NCc1ccccc1 | 10.2% (active)
59 | C=CCN1C(=O)C2(OCCCO2)c2cccc(Cl)c21 | 0.94% (inactive)
60 | NC(=O)c1oc2ccccc2c1NC(=O)CS(=O)(=O)c1ccccc1 | -0.61% (inactive)
61 | O=C(CSc1n[nH]c(-c2cccnc2)n1)Nc1ccc(Cl)cc1 | -0.75% (inactive)
62 | N#CCc1c[nH]c2ccc([N+](=O)[O-])cc12 | 1.86% (inactive)
63 | CC(=O)Oc1ccccc1C1=NN(C(C)=O)C(c2ccccc2)C1 (configuration not stated) | 1.26% (inactive)
64 | CCOC(=O)c1cc(-c2ccc(Cl)s2)nc2c1c(C)nn2C | 15.8% (active)
65 | CC(NC(=O)CCCC1CCCCC1)c1ccc(S(N)(=O)=O)cc1 (configuration not stated) | -0.93% (inactive)
66 | Cc1ccn(CC(=O)N2N=C(C(F)F)CC2(O)C(F)F)n1 (configuration not stated) | -1.11% (inactive)
67 | COC(=O)[C@]12C[C@H](CC(=O)NCc3cccc4ccccc34)C(=O)N(CCc3ccc(OC)c(OC)c3)C1=C[C@H](C1CCCC1)O[C@@H]2C | -1.86% (inactive)
68 | Cc1cc(C)n2ncc(C(=O)Nc3ccc4c(c3)OCCO4)c2n1 | 2.76% (inactive)
69 | Cc1ccc(NC(=O)CC(=O)Nc2ccc(C)cc2)cc1 | 5.18% (inactive)
70 | Cc1cc(C)c(C#N)c(N2CCC(C(N)=O)CC2)n1 | 14.3% (active)
71 | CCCCCc1ccc(-c2cn(Cc3ccc4ccccc4c3)nn2)cc1 | 10.7% (active)
72 | CC(C)Cn1c(N)c(C(=O)COC(=O)C2CCCN2C(=O)c2cccs2)c(=O)n(C)c1=O (configuration not stated) | -0.78% (inactive)
73 | CCOc1ccccc1NC(=O)COc1ccc(S(=O)(=O)N2CCCC2)cc1 | 15.6% (active)
74 | CCOC(=O)c1c(NC(=O)c2ccc(Br)o2)sc2c1CCCC2 | 12.3% (active)
75 | O=C1CC(c2ccc3c(c2)OCO3)N=C2N(CC3CC3)C/C(=C/c3ccccc3)N12 (configuration not stated) | -0.26% (inactive)
76 | O=C(N/N=C/c1cccnc1)c1cc2ccccc2cc1O | -0.26% (inactive)
77 | CCOCC(=O)Nc1sc2c(c1C(=O)OCC)CCCC2 | 2.19% (inactive)
